PAFAH1B3 inh = PAFAH1B3 (human) inhibition; recombinant PAFAH1B3, FP-rhodamine probe, fluorescence polarization; inhibition, % at 3.39 µM; actives 0.28% (n = 340,000); AID 492972;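 active means inhibition above the screen-wide average of all tested compounds plus 3 SD, cut at about 25% in these data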
PAFAH2 FP inh = PAFAH2 (human) inhibition. actives 0.99% (n = 340,000). recombinant PAFAH2, FP-rhodamine activity probe, fluorescence polarization. inhibition, % at 3.39 µM. Q99487. AID 492956;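 active means inhibition above the mean over all tested compounds plus 3 SD, cut at about 30% in these data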;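 further: inhibitors block probe labeling of enzyme so polarization drops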
PP1 inh = blocks human PP1-alpha phosphatase, a PP5 counter-screen; P62136; purified PP1alpha, OMFP fluorescence; inhibition, % at 6.7 µM; actives 0.9% (n = 320,000); AID 2235;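 active means inhibition above the mean inhibition of all tested compounds plus 3 SD, computed separately for each screening campaign, cut at about 15% in these data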
PP5 inh = inhibitors of human protein phosphatase 5 (PP5); actives 0.18% (n = 320,000); P53041; AID 1987; inhibition, % at 6.7 µM; purified PP5c, OMFP substrate fluorescence;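 active means inhibition above the campaign's mean inhibition across all tested compounds plus 3 SD, cut at about 9.5% in these data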
Target sequence (P53041 whole entry, looked up): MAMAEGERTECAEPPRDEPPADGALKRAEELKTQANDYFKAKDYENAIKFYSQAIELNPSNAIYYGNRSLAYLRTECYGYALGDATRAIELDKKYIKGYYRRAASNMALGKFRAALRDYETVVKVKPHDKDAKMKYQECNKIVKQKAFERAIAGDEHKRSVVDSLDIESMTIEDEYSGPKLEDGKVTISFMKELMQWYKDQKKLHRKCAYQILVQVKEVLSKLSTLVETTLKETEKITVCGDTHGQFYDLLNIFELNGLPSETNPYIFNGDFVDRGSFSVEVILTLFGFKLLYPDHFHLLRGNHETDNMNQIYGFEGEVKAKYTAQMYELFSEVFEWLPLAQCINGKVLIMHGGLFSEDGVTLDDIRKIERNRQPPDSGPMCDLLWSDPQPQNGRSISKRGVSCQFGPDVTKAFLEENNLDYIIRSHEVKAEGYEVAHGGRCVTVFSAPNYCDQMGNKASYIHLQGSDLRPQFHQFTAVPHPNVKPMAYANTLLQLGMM
pPAFAH FP inh = pPAFAH (human) enzyme inhibition | Q13093 | recombinant pPAFAH, FP-rhodamine probe fluorescence polarization | actives 1.5% (n = 330,000) | inhibition, % at 3.39 µM | AID 463082;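 active means inhibition above the mean inhibition across the screen plus 3 SD, cut at about 25% in these data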;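 further: inhibitors block binding of the rhodamine activity-based probe so polarization drops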
PAFAH1B2 FP inh = inhibitors of human PAFAH1B2; P68402; recombinant PAFAH1B2, FP-rhodamine activity probe, fluorescence polarization; inhibition, % at 3.39 µM; actives 1.2% (n = 340,000);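 active means inhibition above the mean of all tested compounds plus 3 SD, cut at about 24% in these data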
Numbers stand for hits; 0 = inactive; - = not tested or not shown. Rows were chosen to be rich in hits. Some 3.4% of all compounds tested hit in one or more screens of this group.

SMILES	PAFAH1B3 inh	PAFAH2 FP inh	PP1 inh	PP5 inh	pPAFAH FP inh	PAFAH1B2 FP inh
CC1(C)Cc2c(cnn2-c2ccccc2)C(NC(=O)CCCn2cncn2)C1 (configuration not stated)	0	0	-	-	-	0
COc1ccccc1N1CCN(C2CCCN(C(=O)CC(F)(F)F)C2)CC1 (configuration not stated)	0	0	0	0	0	0
O=C(c1ccccc1)N1CCN(S(=O)(=O)c2ccccc2)CC1	0	0	0	0	0	0
Cc1csc(SCC(=O)NCCc2ccc(Cl)cc2)n1	0	0	0	0	0	32.5
O=C1CCNc2cc3ccccc3cc21	0	0	0	0	31	0
Cc1ccc(NC(=S)NC(=O)c2cncc(Br)c2)cc1Cl	-	-	0	0	0	-
CCCOc1ccccc1-n1sc2c(c1=S)-c1cc(OC)cc3c1N(C(=O)C3=O)C2(C)C	0	0	17	0	0	0
COC(=O)C1=C(C)NC(=S)NC1c1ccc(-c2cc(Cl)ccc2Cl)o1 (configuration not stated)	0	0	0	0	0	0
FC(F)(F)c1nc2cc3nc4ccccc4[nH]c3cc2n1	0	0	0	0	31	0
CC1(C)CC(=O)C2=C(C1)Oc1ncn(Cc3ccco3)c(=N)c1C2c1ccccc1 (configuration not stated)	0	0	0	0	0	0
COC(=O)c1ccc(S(=O)(=O)NCc2ccc(OC)cc2)n1C	0	0	0	0	0	29
COc1ccc(NC(=O)C2C3C=CC(O3)C2C(=O)O)cc1 (configuration not stated)	0	0	0	0	0	0
CCCCc1c(C)nn(-c2nnc3c4ccccc4n(C)c3n2)c1C	0	0	17.1	0	0	0
Cc1ccc(C)c(-c2cc(C(=O)NNC(=S)NCC(C)C)c3ccccc3n2)c1	0	0	0	0	26	0
CC(C)(C)OC(=O)CNC(=O)c1[nH]cnc1C(=O)NC1CCN(C(=O)OC(C)(C)C)CC1	0	0	0	0	0	0
COc1ccc(NC(=O)Cc2cccc(F)c2)cc1S(=O)(=O)Nc1ccccc1Cl	0	0	0	0	30	0
CCCNC(=O)c1ccc2c(=O)c(O)c(-c3ccsc3)[nH]c2c1	38	0	0	0	0	27
COc1ccc(CCNC(=O)COC(=O)c2ccc(OC)cc2OC)cc1	0	0	-	-	-	0
COc1ccc(NC(=O)CCC(=O)c2ccc(-c3ccccc3)cc2)cc1	0	0	16	0	0	0
CCCc1cc(=O)[nH]c(Nc2ccc3c(c2)OCCO3)n1	0	0	0	0	0	0
CCN(C(=O)c1ccc2c(=O)n3c(nc2c1)CCCCC3)c1ccc(F)cc1	0	0	0	0	0	0
COc1cccc(-n2c(CNc3ccc(F)cc3)nnc2SCC(N)=O)c1	0	0	0	0	0	26
CC(C)(C)c1sc(N)nc1-c1ccccc1	0	0	0	0	0	26.9
CN(CC(=O)Nc1ccc(F)cc1)C(=O)COC(=O)c1cc(Br)c(Br)s1	0	0	-	-	-	24.2
CS(=O)(=O)N1CCC(C(=O)NCc2ccncc2)CC1	0	0	0	0	0	0
SMILES	PAFAH1B3 inh	PAFAH2 FP inh	PP1 inh	PP5 inh	pPAFAH FP inh	PAFAH1B2 FP inh
COc1ccc(Br)cc1C1Nc2cccc3cccc(c23)N1	0	0	0	0	0	0
COc1ccccc1NC(=O)c1ccc(NC(=O)COC(=O)c2ccc(O)cc2)cc1	0	50	0	0	26	0
Cc1ccccc1N=Cc1cc2c(cc1O)OC(N)=C(C#N)C2c1ccccc1 (configuration not stated)	0	0	0	0	26	0
COc1cc(/C=C/C(=O)Nc2ccc(S(=O)(=O)Nc3ncccn3)cc2)ccc1OCC#N	0	0	-	-	-	0
CNS(=O)(=O)c1cccc(C(=O)OCC(=O)C23CC4CC(CC(C4)C2)C3)c1	0	46	0	0	0	30
O=C1c2ccccc2C(=O)c2c(Nc3ccc(CCO)cc3)ccc(O)c21	0	0	0	0	31.5	0
COc1ccc2cc(C(=O)N3CCc4ccccc43)[nH]c2c1	0	0	0	0	0	0
CSc1nc(Oc2ccc(F)cc2)c2ccccc2n1	0	0	0	0	0	0
O=C(CSc1nnc(SCc2ccccc2)s1)N/N=C/C=C\c1ccco1	0	0	0	0	28	0
Cc1ccc(S(=O)(=O)N2CCN(C(=O)COc3ccc(-c4nnco4)cc3)CC2)cc1	0	0	0	0	0	0
CCOC(=O)/C=C(\C)Sc1cc(=O)oc2ccccc12	0	0	0	0	0	0
Cc1ccc(NS(=O)(=O)c2ccc(Cl)c(NC(=S)NC(=O)C3CCCCC3)c2)cc1Cl	0	0	0	0	0	0
CC1=C(C#N)c2nc(N)c(C#N)c(C)c2/C1=C\c1ccc(OCC(=O)O)c(Cl)c1	0	0	0	0	32	0
O=C(NCc1ccc2c(c1)OCO2)c1ccc(CS(=O)(=O)Cc2cccc(Cl)c2)o1	0	0	0	0	25.0	0
COc1cccc(CN2CC(C(=O)NCCc3ccccc3C(F)(F)F)CCC2=O)c1 (configuration not stated)	0	0	0	0	0	0
CC12CCC(c3c(C(=O)O)nn(-c4ccc(F)cc4)c31)C2(C)C (configuration not stated)	0	0	15	0	0	0
CCOC(=O)c1ccc(NC(=O)CSc2nnc(CNc3ccc(C)cc3)n2C)cc1	0	0	0	0	0	0
O=C(NC(O)C(=O)c1ccc(F)cc1)c1ccc(F)cc1 (configuration not stated)	0	0	0	0	0	0
Nc1ccc(O)cc1C(=O)OCC(=O)C12CC3CC(CC(C3)C1)C2	0	86	0	0	29	0
Cc1ccc(S(=O)(=O)Nc2ccc(S(=O)(=O)N3CCCC3)cc2)cc1	0	0	0	0	0	0
Cc1ccc2c(CN3CCN(S(=O)(=O)c4ccccc4C(F)(F)F)CC3)cc(=O)oc2c1C	0	0	0	0	0	0
COc1ccc2c(c1)C(=NNc1ccc(C(=O)O)cc1)c1cc(OC)ccc1-2	27	0	16	0	31	0
O=C(O)c1ccn2c(C(=O)c3ccc(Cl)cc3)c(-c3ccccc3)cc2c1	0	0	0	0	0	59
O=C1c2ccccc2CN1Cc1ccccc1	0	0	0	0	0	0
CCCNC(=O)c1ccc(N2CCC3(CC2)CC(c2cccc(Br)c2)=NO3)c(NC(=O)c2ccccc2)c1	0	0	15.7	0	0	0
CN(C(=O)Cc1c(C(=O)O)n(C)c2ccccc12)c1ccc(Cl)cc1	0	0	0	0	0	50
COc1ccccc1CNC(=O)COC(=O)C1CCN(S(=O)(=O)c2ccc(C)c(C)c2)CC1	0	0	0	0	0	0
O=C(N/N=C/C1C(c2ccccc2)C1(Cl)Cl)c1cccc(Cl)c1 (configuration not stated)	0	0	0	0	0	29
